About 2,000 (36%) of roughly 5,500 compounds were called active. About 18% were inconclusive and are not listed. No stated cut-off is given here; in the data, active means normalized growth mostly below about 0.91 (no sharp cut-off); inconclusive means no clear call, values can overlap the other calls; inactive means mostly above about 0.92. The list shows a part of the results.
Test: chemical genetic growth profiling, strain panel (AID 1159580);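 further: tested at 20 µM; growth read once vehicle control cultures reached saturation at 30 °C; 1 = growth at the plate median or of vehicle wells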
Conditions: growth OD

Measured: normalized growth

Nc1ccc(C(=O)NCC(=O)O)cc1
inactive: S. cerevisiae deletion strains, locus YKL009W, strain mrt4, stronger effect = lower value 1.02 | S. cerevisiae deletion strains, locus YKL068W, stronger effect = lower value 1 | S. cerevisiae deletion strains, locus YKL085W, strain MDH1 (second series), stronger effect = lower value 1.01 | S. cerevisiae deletion strains, locus YKL085W, strain MDH1, stronger effect = lower value 1.01 | S. cerevisiae deletion strains, locus YKL160W, strain elf1, stronger effect = lower value 1.04 | S. cerevisiae deletion strains, locus YKL190W, strain CNB1, stronger effect = lower value 1 | S. cerevisiae deletion strains, locus YKR001C, strain vps1, stronger effect = lower value 1.02 | S. cerevisiae deletion strains, locus YKR026C, strain gcn3, stronger effect = lower value 1.01 | S. cerevisiae deletion strains, locus YKR091W, strain srl3, stronger effect = lower value 0.999 | S. cerevisiae deletion strains, locus YLL001W, strain dnm1, stronger effect = lower value 1 | S. cerevisiae deletion strains, locus YLL026W, stronger effect = lower value 0.997 | S. cerevisiae deletion strains, locus YLL041C, strain sdh2, stronger effect = lower value 1.01 | S. cerevisiae deletion strains, locus YLR027C, strain aat2, stronger effect = lower value 1.03 | S. cerevisiae deletion strains, locus YLR039C, strain RIC1, stronger effect = lower value 1.01 | S. cerevisiae deletion strains, locus YLR058C, strain SHM2, stronger effect = lower value 0.998 | S. cerevisiae deletion strains, locus YLR102C, strain apc9, stronger effect = lower value 1.02 | S. cerevisiae deletion strains, locus YLR113W, strain HOG1, stronger effect = lower value 0.937 | S. cerevisiae deletion strains, locus YLR221C, strain rsa3, stronger effect = lower value 1 | S. cerevisiae deletion strains, locus YLR258W, strain gsy2, stronger effect = lower value 1.03 | S. cerevisiae deletion strains, locus YLR262C, strain YPT6 (second series), stronger effect = lower value 1.02 | S. cerevisiae deletion strains, locus YLR262C, strain YPT6, stronger effect = lower value 1.04 | S. cerevisiae deletion strains, locus YLR268W, strain sec22, stronger effect = lower value 1.02 | S. cerevisiae deletion strains, locus YLR320W, strain mms22, stronger effect = lower value 1.01 | S. cerevisiae deletion strains, locus YLR330W, strain CHS5, stronger effect = lower value 1.01 | S. cerevisiae deletion strains, locus YLR342W, strain FKS1 (second series), stronger effect = lower value 0.987 | S. cerevisiae deletion strains, locus YLR342W, strain FKS1, stronger effect = lower value 1.02 | S. cerevisiae deletion strains, locus YLR357W, strain rsc2, stronger effect = lower value 1.07 | S. cerevisiae deletion strains, locus YLR370C, strain arc18, stronger effect = lower value 1.01 | S. cerevisiae deletion strains, locus YLR371W, strain rom2, stronger effect = lower value 1 | S. cerevisiae deletion strains, locus YLR384C, strain iki3, stronger effect = lower value 1.02 | S. cerevisiae deletion strains, locus YLR418C, strain cdc73, stronger effect = lower value 1.04 | S. cerevisiae deletion strains, locus YML016C, strain PPZ1, stronger effect = lower value 1 | S. cerevisiae deletion strains, locus YML032C, strain rad52, stronger effect = lower value 1.01 | S. cerevisiae deletion strains, locus YML120C, strain ndi1, stronger effect = lower value 1 | S. cerevisiae deletion strains, locus YML124C, strain tub3, stronger effect = lower value 1.01 | S. cerevisiae deletion strains, locus YMR058W, strain fet3, stronger effect = lower value 1.01 | S. cerevisiae deletion strains, locus YMR078C, strain ctf18, stronger effect = lower value 1.02 | S. cerevisiae deletion strains, locus YMR125W, strain sto1, stronger effect = lower value 1.02 | S. cerevisiae deletion strains, locus YMR129W, stronger effect = lower value 1.02 | S. cerevisiae deletion strains, locus YMR205C, strain PFK2, stronger effect = lower value 1.03 | S. cerevisiae deletion strains, locus YMR223W, strain ubp8, stronger effect = lower value 1.01 | S. cerevisiae deletion strains, locus YMR231W, strain pep5, stronger effect = lower value 1.02 | S. cerevisiae deletion strains, locus YMR263W, strain SAP30, stronger effect = lower value 1 | S. cerevisiae deletion strains, locus YMR307W, strain GAS1, stronger effect = lower value 1.03 | S. cerevisiae deletion strains, locus YNL067W, strain RPL9B, stronger effect = lower value 0.99 | S. cerevisiae deletion strains, locus YNL071W, strain lat1, stronger effect = lower value 1.03 | S. cerevisiae deletion strains, locus YNL153C, strain GIM3, stronger effect = lower value 0.973 | S. cerevisiae deletion strains, locus YNL183C, strain NPR1, stronger effect = lower value 0.908 | S. cerevisiae deletion strains, locus YNL209W, strain ssb2, stronger effect = lower value 1.01 | S. cerevisiae deletion strains, locus YNL233W, strain BNI4, stronger effect = lower value 0.986 | S. cerevisiae deletion strains, locus YNL248C, strain rpa49, stronger effect = lower value 1.02 | S. cerevisiae deletion strains, locus YNL250W, strain rad50, stronger effect = lower value 1.01 | S. cerevisiae deletion strains, locus YNL271C, strain bni1, stronger effect = lower value 1.02 | S. cerevisiae deletion strains, locus YNL298W, strain CLA4, stronger effect = lower value 1.03 | S. cerevisiae deletion strains, locus YNL307C, strain MCK1, stronger effect = lower value 1.02 | S. cerevisiae deletion strains, locus YNL322C, strain KRE1 (second series), stronger effect = lower value 1.01 | S. cerevisiae deletion strains, locus YNL322C, strain KRE1, stronger effect = lower value 0.997 | S. cerevisiae deletion strains, locus YNR049C, strain mso1, stronger effect = lower value 1.01 | S. cerevisiae deletion strains, locus YNR052C, strain pop2, stronger effect = lower value 1.02 | S. cerevisiae deletion strains, locus YOL006C, strain TOP1, stronger effect = lower value 0.96 | S. cerevisiae deletion strains, locus YOL012C, strain htz1 1.06 | S. cerevisiae deletion strains, locus YOL147C, strain pex11, stronger effect = lower value 1.01 | S. cerevisiae deletion strains, locus YOR001W, strain rrp6, stronger effect = lower value 0.986 | S. cerevisiae deletion strains, locus YOR061W, strain CKA2, stronger effect = lower value 1.01 | S. cerevisiae deletion strains, locus YOR069W, strain VPS5, stronger effect = lower value 1 | S. cerevisiae deletion strains, locus YOR070C, strain gyp1, stronger effect = lower value 1.01 | S. cerevisiae deletion strains, locus YOR080W, strain dia2, stronger effect = lower value 1.01 | S. cerevisiae deletion strains, locus YOR083W, strain WHI5, stronger effect = lower value 0.99 | S. cerevisiae deletion strains, locus YOR106W, strain vam3, stronger effect = lower value 1.04 | S. cerevisiae deletion strains, locus YOR136W, strain idh2, stronger effect = lower value 1.02 | S. cerevisiae deletion strains, locus YOR144C, strain elg1, stronger effect = lower value 1.01 | S. cerevisiae deletion strains, locus YOR184W, strain ser1, stronger effect = lower value 1.02 | S. cerevisiae deletion strains, locus YOR231W, strain MKK1, stronger effect = lower value 0.97 | S. cerevisiae deletion strains, locus YOR265W, strain rbl2, stronger effect = lower value 1 | S. cerevisiae deletion strains, locus YOR270C, strain vph1, stronger effect = lower value 1.02 | S. cerevisiae deletion strains, locus YOR290C, strain snf2, stronger effect = lower value 1.04 | S. cerevisiae deletion strains, locus YOR316C, strain cot1, stronger effect = lower value 1.02 | S. cerevisiae deletion strains, locus YPL051W, strain arl3, stronger effect = lower value 1.02 | S. cerevisiae deletion strains, locus YPL078C, strain atp4, stronger effect = lower value 1.02 | S. cerevisiae deletion strains, locus YPL106C, strain sse1, stronger effect = lower value 1.04 | S. cerevisiae deletion strains, locus YPL240C, strain hsp82, stronger effect = lower value 1.01 | S. cerevisiae deletion strains, locus YPL241C, strain CIN2, stronger effect = lower value 1 | S. cerevisiae deletion strains, locus YPL256C, strain CLN2, stronger effect = lower value 0.936 | S. cerevisiae deletion strains, locus YPR119W, strain clb2, stronger effect = lower value 1.01 | S. cerevisiae deletion strains, locus YPR141C, strain kar3, stronger effect = lower value 1.01 | S. cerevisiae deletion strains, locus YPR163C, strain tif3, stronger effect = lower value 1.01 | S. cerevisiae deletion strains, locus YPR167C, strain met16, stronger effect = lower value 1.02 | S. cerevisiae deletion strains, strain wtn01, stronger effect = lower value 1.03 | S. cerevisiae strains, strain wild type, stronger effect = lower value 0.995
